Here are results for six compounds from PubChem BioAssay (EPA / NIEHS).

Active and inactive are the calls of the source. The calls were made as follows: active = hit-call score of the fitted dose curve at least 0.9, where 1 is the maximum; inactive = score below 0.9.

For orientation: AC50 means the concentration at which the activity in the assay is half-maximal.

Conditions in all cases: mRNA level, 48 h; actives raise or lower the signal
Read-out in test [1]: matrix metalloproteinase-3 (MMP3), MMP3 (gene 4314)
Kind of test: LTEA_HepaRG_MMP3: Life Technologies and Expression Analysis (LTEA) Assay for matrix metalloproteinase-3 (MMP3) using HepaRG (AID 2283519). Summed up:
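HepaRG, human; 48 h dosing, 8 conc. (max 100 uM, half-log), duplicate, 0.5% DMSO. Readout: MMP3 transcript by Fluidigm TaqMan qRT-PCR, ACTB/GAPDH/POLR2A-normalised. Gain or loss fitted vs DMSO.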

Read-out in test [2]: Paternally Expressed 10 (PEG10), PEG10 (gene 23089)
Kind of test: LTEA_HepaRG_PEG10: Life Technologies and Expression Analysis (LTEA) Assay for Paternally Expressed 10 (PEG10) using HepaRG (AID 2283520). Summed up:
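Differentiated HepaRG cells exposed 48 h in serum-free induction medium to eight half-log concentrations topping at 100 uM, 0.5% DMSO, in duplicate. PEG10 mRNA quantified by TaqMan qRT-PCR, normalized to ACTB, GAPDH and POLR2A; bidirectional fit versus DMSO.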

Read-out in test [3]: Protein phosphatase 2A (PPP2R4), PTPA (gene 5524)
In words: LTEA_HepaRG_PPP2R4: Life Technologies and Expression Analysis (LTEA) Assay for Protein phosphatase 2A (PPP2R4) using HepaRG (AID 2283522). Summed up: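 Differentiated human HepaRG cells in serum-free induction medium were exposed 48 h to 8 concentrations (top 100 µM, half-log steps, duplicate) in 0.5% DMSO. PPP2R4 mRNA was measured by TaqMan qRT-PCR, normalised to ACTB, GAPDH and POLR2A, and fitted bidirectionally versus DMSO.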

Read-out in test [4]: Phosphatase and tensin (PTEN), PTEN (gene 5728)
In words: LTEA_HepaRG_PTEN: Life Technologies and Expression Analysis (LTEA) Assay for Phosphatase and tensin (PTEN) using HepaRG (AID 2283523). In a few lines: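 Read-out is PTEN transcript level by multiplexed TaqMan qRT-PCR after 48 h chemical treatment of human HepaRG cultures in serum-free induction medium. Concentrations spanned 100 uM downward in half-log steps, 0.5% DMSO throughout; activity fitted in both directions against vehicle.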

Read-out in test [5]: Pyruvate Dehydrogenase Kinase 4 (PDK4), PDK4 (gene 5166)
In words: LTEA_HepaRG_PDK4: Life Technologies and Expression Analysis (LTEA) Assay for Pyruvate Dehydrogenase Kinase 4 (PDK4) using HepaRG (AID 2283525). Summed up:
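In this multiplexed human HepaRG expression assay, cells are treated 48 h with test chemicals across an eight-point range starting at 100 uM. PDK4 mRNA changes, normalized to ACTB/GAPDH/POLR2A, are fitted in both directions relative to vehicle.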

Read-out in test [6]: NAD(P)H dehydrogenase [quinone] 1 (NQO1), NQO1 (gene 1728)
In words: LTEA_HepaRG_NQO1: Life Technologies and Expression Analysis (LTEA) Assay for NAD(P)H dehydrogenase [quinone] 1 (NQO1) using HepaRG (AID 2283526). In a few lines:
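Differentiated human HepaRG cells in serum-free induction medium, dosed in duplicate for 48 h at 8 half-log concentrations up to 100 uM in 0.5% DMSO. NQO1 mRNA by qRT-PCR normalized to ACTB, GAPDH, POLR2A; bidirectional fit versus DMSO baseline.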

Read-out in test [7]: succinate dehydrogenase complex iron sulfur subunit B (SDHB), SDHB (gene 6390)
Kind of test: LTEA_HepaRG_SDHB: Life Technologies and Expression Analysis (LTEA) Assay for succinate dehydrogenase complex iron sulfur subunit B (SDHB) using HepaRG (AID 2283528). Summed up:
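A human HepaRG culture in serum-free induction medium received test chemicals for 48 h over an eight-point range capped at 100 uM. SDHB expression change was quantified by qRT-PCR.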

Read-out in test [8]: Signal transducer and activator of transcription 3 (Homo sapiens) (UniProt P40763)
Kind of test: LTEA_HepaRG_STAT3: Life Technologies and Expression Analysis (LTEA) Assay for Signal transducer and activator of transcription (STAT3) using HepaRG (AID 2283529). Summed up: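 Read-out is STAT3 mRNA level by qRT-PCR, normalized to three housekeeping genes, in human HepaRG liver cells treated for 48 h. Concentrations ran from 100 uM downward in half-log steps; curves were fitted for gain or loss relative to 0.5% DMSO.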

Read-out in test [9]: solute carrier (SLCO1B1), SLCO1B1 (gene 10599)
In words: LTEA_HepaRG_SLCO1B1: Life Technologies and Expression Analysis (LTEA) Assay for solute carrier (SLCO1B1) using HepaRG (AID 2283530). In a few lines: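 Human HepaRG cultures treated for 48 h with an eight-concentration half-log series topping at 100 uM; SLCO1B1 measured by qRT-PCR and fitted bidirectionally relative to DMSO.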

Read-out in test [10]: sulfotransferase 2A1 (SULT2A1), SULT2A1 (gene 6822)
Kind of test: LTEA_HepaRG_SULT2A1: Life Technologies and Expression Analysis (LTEA) Assay for sulfotransferase 2A1 (SULT2A1) using HepaRG (AID 2283531). In a few lines: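 Gene-expression endpoint in a human liver cell line: SULT2A1 mRNA change after 48 h chemical treatment, curves fitted in both directions relative to 0.5% DMSO vehicle. Concentrations spanned eight half-log steps from 100 uM.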

Read-out in test [11]: Transforming Growth Factor (TGFA), TGFA (gene 7039)
In words: LTEA_HepaRG_TGFA: Life Technologies and Expression Analysis (LTEA) Assay for Transforming Growth Factor (TGFA) using HepaRG (AID 2283532). In a few lines:
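HepaRG (human liver line), 48 h exposure, 8 conc. half-log down from 100 uM, 0.5% DMSO vehicle, duplicates; serum-free induction medium. TGFA mRNA by TaqMan qRT-PCR, ACTB/GAPDH/POLR2A normalization; gain/loss fit vs DMSO.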

Read-out in test [12]: Transforming Growth Factor (TGFB1), TGFB1 (gene 7040)
In words: LTEA_HepaRG_TGFB1: Life Technologies and Expression Analysis (LTEA) Assay for Transforming Growth Factor (TGFB1) Transporter using HepaRG (AID 2283533). In a few lines:
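Eight-point concentration-response (max 100 uM, half-log) in HepaRG under serum-free induction conditions, 48 h. TGFB1 mRNA by qRT-PCR, housekeeping-normalized.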

Read-out in a further test: TIMP1, TIMP1 (gene 7076)
In words: LTEA_HepaRG_TIMP1: Life Technologies and Expression Analysis (LTEA) Assay for TIMP1 using HepaRG (AID 2283534).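 Also: TaqMan qRT-PCR signal normalized to ACTB GAPDH and POLR2A housekeeping genes.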 In a few lines: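 TIMP1 induction or repression in HepaRG cells after 48 h chemical exposure (eight concentrations, highest 100 uM), assessed by normalized qRT-PCR with bidirectional fitting to DMSO controls.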

Read-out in test [13]: Tumor necrosis factor receptor 1 (TNFRSF1A), TNFRSF1A (gene 7132)
Kind of test: LTEA_HepaRG_TNFRSF1A: Life Technologies and Expression Analysis (LTEA) Assay for Tumor necrosis factor receptor 1 (TNFRSF1A) using HepaRG (AID 2283535). In a few lines: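 Assay uses 48 h chemical treatment of differentiated HepaRG monolayers, tested in duplicate at eight concentrations from 100 uM downward in 0.5% DMSO. mRNA is normalized to ACTB, GAPDH and POLR2A, with induction or suppression fitted relative to vehicle.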

Read-out in test [14]: Thyroid Hormone Responsive (THRSP), THRSP (gene 7069)
In words: LTEA_HepaRG_THRSP: Life Technologies and Expression Analysis (LTEA) Assay for Thyroid Hormone Responsive (THRSP) using HepaRG (AID 2283536). Summed up:
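mRNA induction or loss relative to 0.5% DMSO vehicle was fitted bidirectionally across an eight-point curve whose highest exposure was 100 uM. Human HepaRG liver cells received chemicals in duplicate over 48 h before RNA extraction.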

Read-out in test [15]: Cellular tumor antigen p53 (Homo sapiens) (UniProt P04637)
In words: LTEA_HepaRG_TP53: Life Technologies and Expression Analysis (LTEA) Assay for Tumor Protein P53 (TP53) using HepaRG (AID 2283537). In a few lines: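 Gain or loss of TP53 mRNA signal is scored relative to 0.5% DMSO after 48 h chemical treatment of HepaRG liver cells, tested in duplicate at eight half-log concentrations up to 100 uM.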

Read-out in test [16]: UDP glucuronosyltransferase (UGT1A1), UGT1A1 (gene 54658)
Kind of test: LTEA_HepaRG_UGT1A1: Life Technologies and Expression Analysis (LTEA) Assay for UDP glucuronosyltransferase (UGT1A1) using HepaRG (AID 2283538). In a few lines:
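HepaRG cells, 0.5% DMSO vehicle, 48 h exposure in serum-free induction medium to 8-point half-log series topping at 100 uM, in duplicate. UGT1A1 mRNA by Fluidigm qRT-PCR, normalized to ACTB/GAPDH/POLR2A; bidirectional fit versus DMSO.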

Read-out in test [17]: Nuclear factor NF-kappa-B p105 subunit (Homo sapiens) (UniProt P19838)
In words: LTEA_HepaRG_NFKB1: Life Technologies and Expression Analysis (LTEA) Assay for Nuclear Factor Kappa B Subunit 1 (NFKB1) using HepaRG (AID 2283521). Summed up:
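Human HepaRG cells receive eight half-log concentrations, highest 100 uM, for 48 h. NFKB1 expression is then quantified by qRT-PCR and analysed for up- or down-regulation relative to 0.5% DMSO vehicle.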

Read-out in test [18]: solute carrier (SLC22A1), SLC22A1 (gene 6580)
Kind of test: LTEA_HepaRG_SLC22A1: Life Technologies and Expression Analysis (LTEA) Assay for solute carrier (SLC22A1) using HepaRG (AID 2283524). Summed up: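 HepaRG (human liver line), 48 h dosing in serum-free induction medium; 8 conc., half-log down from 100 uM, 0.5% DMSO vehicle, duplicates. Endpoint: SLC22A1 mRNA, qRT-PCR, housekeeping-normalized; gain/loss fit vs DMSO.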

Read-out in test [19]: Nuclear factor erythroid 2-related factor 2 (Homo sapiens) (UniProt Q16236)
In words: LTEA_HepaRG_NFE2L2: Life Technologies and Expression Analysis (LTEA) Assay for Nuclear factor erythroid 2-related factor 2 (NFE2L2) Transcription Factor using HepaRG (AID 2283527). Summed up: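 Transcript level of NFE2L2 is the read-out, measured by microfluidic TaqMan qRT-PCR and normalized to three housekeeping genes. Human HepaRG cultures received test chemical for 48 h at up to 100 uM in half-log steps. Gain or loss of signal is fitted relative to 0.5% DMSO.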

Chain of Cellular tumor antigen p53 (Homo sapiens) (P04637 whole entry, looked up): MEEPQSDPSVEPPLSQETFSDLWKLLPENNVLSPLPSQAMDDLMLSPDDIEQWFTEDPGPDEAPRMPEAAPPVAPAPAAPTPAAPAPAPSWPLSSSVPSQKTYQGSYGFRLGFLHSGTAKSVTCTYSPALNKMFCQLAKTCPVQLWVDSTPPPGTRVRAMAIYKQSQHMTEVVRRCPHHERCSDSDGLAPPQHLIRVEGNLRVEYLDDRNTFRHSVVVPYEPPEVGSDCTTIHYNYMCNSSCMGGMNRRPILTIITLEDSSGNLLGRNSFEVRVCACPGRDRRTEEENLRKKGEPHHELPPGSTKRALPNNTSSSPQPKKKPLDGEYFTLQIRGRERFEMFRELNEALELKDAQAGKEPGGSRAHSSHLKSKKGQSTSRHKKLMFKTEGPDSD
Chain of Nuclear factor NF-kappa-B p105 subunit (Homo sapiens) (P19838 whole entry, looked up): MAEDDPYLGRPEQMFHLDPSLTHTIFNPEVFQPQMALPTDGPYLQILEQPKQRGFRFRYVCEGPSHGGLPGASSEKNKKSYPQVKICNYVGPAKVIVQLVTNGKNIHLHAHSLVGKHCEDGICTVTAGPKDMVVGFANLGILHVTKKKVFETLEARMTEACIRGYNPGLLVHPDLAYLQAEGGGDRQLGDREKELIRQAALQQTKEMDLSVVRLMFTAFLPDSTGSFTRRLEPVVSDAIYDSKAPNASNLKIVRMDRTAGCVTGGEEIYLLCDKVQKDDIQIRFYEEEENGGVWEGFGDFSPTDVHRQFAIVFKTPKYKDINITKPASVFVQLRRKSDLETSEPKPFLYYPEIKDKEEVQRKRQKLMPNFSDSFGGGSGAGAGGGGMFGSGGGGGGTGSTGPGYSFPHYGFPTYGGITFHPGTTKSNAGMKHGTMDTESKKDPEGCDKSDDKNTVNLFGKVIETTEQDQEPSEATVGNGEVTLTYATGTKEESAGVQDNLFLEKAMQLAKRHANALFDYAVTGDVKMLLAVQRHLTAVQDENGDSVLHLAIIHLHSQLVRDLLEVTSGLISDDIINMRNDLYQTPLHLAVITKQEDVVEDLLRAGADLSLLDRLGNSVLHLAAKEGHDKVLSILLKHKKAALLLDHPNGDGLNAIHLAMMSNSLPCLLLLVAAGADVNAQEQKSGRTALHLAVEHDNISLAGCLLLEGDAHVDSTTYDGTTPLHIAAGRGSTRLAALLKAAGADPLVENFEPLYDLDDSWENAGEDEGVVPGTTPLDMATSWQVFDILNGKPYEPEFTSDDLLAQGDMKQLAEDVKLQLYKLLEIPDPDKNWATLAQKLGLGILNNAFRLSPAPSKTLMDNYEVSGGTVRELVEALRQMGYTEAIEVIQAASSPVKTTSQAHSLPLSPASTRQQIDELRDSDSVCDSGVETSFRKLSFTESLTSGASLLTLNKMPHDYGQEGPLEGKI
Chain of Signal transducer and activator of transcription 3 (Homo sapiens) (P40763 whole entry, looked up): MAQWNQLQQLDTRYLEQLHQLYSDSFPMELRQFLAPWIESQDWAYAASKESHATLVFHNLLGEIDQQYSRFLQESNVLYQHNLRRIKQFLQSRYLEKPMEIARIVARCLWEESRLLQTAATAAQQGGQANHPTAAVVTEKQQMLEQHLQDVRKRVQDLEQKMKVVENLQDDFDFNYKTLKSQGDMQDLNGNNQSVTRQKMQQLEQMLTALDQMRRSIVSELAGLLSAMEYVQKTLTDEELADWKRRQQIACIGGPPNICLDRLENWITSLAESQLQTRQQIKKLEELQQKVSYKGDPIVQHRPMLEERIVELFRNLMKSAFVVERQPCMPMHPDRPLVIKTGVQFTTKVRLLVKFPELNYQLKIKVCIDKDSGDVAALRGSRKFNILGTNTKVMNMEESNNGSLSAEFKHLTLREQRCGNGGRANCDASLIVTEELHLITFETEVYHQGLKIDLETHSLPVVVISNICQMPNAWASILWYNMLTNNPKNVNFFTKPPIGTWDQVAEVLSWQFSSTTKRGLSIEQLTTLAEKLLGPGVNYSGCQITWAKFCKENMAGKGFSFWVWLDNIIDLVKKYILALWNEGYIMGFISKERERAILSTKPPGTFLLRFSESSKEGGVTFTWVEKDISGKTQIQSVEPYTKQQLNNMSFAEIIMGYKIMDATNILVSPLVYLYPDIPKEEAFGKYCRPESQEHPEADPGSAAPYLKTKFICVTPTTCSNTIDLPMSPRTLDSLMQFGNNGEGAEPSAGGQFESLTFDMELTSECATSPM
Chain of Nuclear factor erythroid 2-related factor 2 (Homo sapiens) (Q16236 whole entry, looked up): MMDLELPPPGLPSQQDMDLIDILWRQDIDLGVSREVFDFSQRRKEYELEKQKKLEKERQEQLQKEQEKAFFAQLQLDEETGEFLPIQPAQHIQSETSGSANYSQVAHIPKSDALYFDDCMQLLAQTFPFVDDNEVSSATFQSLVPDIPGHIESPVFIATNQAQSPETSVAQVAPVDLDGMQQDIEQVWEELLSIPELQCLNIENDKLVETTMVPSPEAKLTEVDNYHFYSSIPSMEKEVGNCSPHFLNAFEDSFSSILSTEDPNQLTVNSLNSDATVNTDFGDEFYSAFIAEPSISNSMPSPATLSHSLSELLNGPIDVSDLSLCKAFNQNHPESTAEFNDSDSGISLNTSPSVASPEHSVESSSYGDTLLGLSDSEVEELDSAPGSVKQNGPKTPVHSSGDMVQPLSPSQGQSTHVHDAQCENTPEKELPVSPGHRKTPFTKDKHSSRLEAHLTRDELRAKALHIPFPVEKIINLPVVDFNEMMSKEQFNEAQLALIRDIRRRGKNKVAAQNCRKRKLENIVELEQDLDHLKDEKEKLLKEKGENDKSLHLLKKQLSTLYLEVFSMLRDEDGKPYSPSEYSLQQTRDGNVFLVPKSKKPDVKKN

In the case of `OB(O)O`, the call in test [1], in test [2], in test [3], in test [4], in [5] and in [6] was inactive. Further, the compound was classed as inactive in [7], in test [8], in [9], in [10], in test [11] and in test [12]. In addition, the outcome is “inactive” in the test with TIMP1, TIMP1 (gene 7076); “inactive” in [13]; “inactive” in test [14]; “inactive” in [15]; “inactive” in test [16].

As for `c1ccc(Nc2ccccc2)cc1`, the compound was called inactive in test [1], in [2], in test [17], in [3], in test [4] and in test [5]. The compound was called inactive in test [6], in test [7], in [8], in [9], in test [10] and in [11]. The outcome is “inactive” in test [12]; “inactive” in the test with TIMP1, TIMP1 (gene 7076); “inactive” in test [13]; “inactive” in [14]; “inactive” in [15]; “inactive” in test [16].

As to `CCNc1nc(N)nc(Cl)n1`, the call in [1], in test [2], in test [17], in test [3], in test [4] and in test [5] was inactive. Moreover, the compound was classed as inactive in test [6], in test [7], in test [8], in test [9], in test [10] and in test [11]. In addition, the outcome in test [12] was “inactive”; in the test with TIMP1, TIMP1 (gene 7076), “inactive”; in test [13], “inactive”; in [14], “inactive”; in test [15] it was “inactive”. Besides, the AC50 in test [16] was 1.03 µM (active).

`CCN(Cc1c(F)cccc1Cl)c1c([N+](=O)[O-])cc(C(F)(F)F)cc1[N+](=O)[O-]`: the AC50 was 15.2 µM (active) in test [2]; 29.6 µM (active) in test [18]; 50 µM (active) in [19]; 22.8 µM (active) in test [14]; 30.3 µM (active) in test [15]; 7.12 µM (active) in test [16]. Further, the compound was called inactive in test [17], in test [3], in [4], in [5], in test [6] and in test [7]. The outcome in [8] is “inactive”; in test [9] it was “inactive”; in [10] it was “inactive”; in [11], “inactive”; in test [12], “inactive”; with TIMP1, TIMP1 (gene 7076), “inactive”. Besides, in test [13], the compound was classed as inactive.

Take `CCCCOC(=O)[C@@H](C)Oc1ccc(Oc2ccc(C(F)(F)F)cn2)cc1`: the outcome in [1], in [17], in test [3], in test [4], in [5] and in test [6] was inactive. Also, the compound was classed as inactive in test [7], in test [8], in test [9], in test [10], in test [11] and in test [12]. Besides, the outcome with TIMP1, TIMP1 (gene 7076) is “inactive”; in test [13], “inactive”; in test [14], “inactive”; in [15], “inactive”; in test [16], “inactive”. For the same compound, the AC50 in test [2] is 5.38 µM (active).

In the case of `CCCCCOC(=O)COc1cc(N2C(=O)C3=C(CCCC3)C2=O)c(F)cc1Cl`, the compound was classed as inactive in test [1], in [2], in [3], in [4], in [18] and in test [5]. For the same compound, the outcome in test [6], in test [7], in [8], in [9], in test [10] and in [11] was inactive. Also, the outcome in [12] was “inactive”; with TIMP1, TIMP1 (gene 7076) it was “inactive”; in test [13] it was “inactive”; in [14], “inactive”; in test [16], “inactive”.
